The sample as a whole holds a higher share of hits than the screen did.
Rango release inh – inhibition of RanGTP-driven Rango-importin beta dissociation. O95149+P62826. hit rate 0.071% among 340,000. Potency, µM (highest dose often 46.1 µM), for inactives: at the top dose activity change, negative = inhibition. Biochemical FRET Rango-importin beta, RanGTP-induced dissociation. AID 540253; further: potency means the concentration at half of the fitted maximal effect; % of control where 0% means no effect; nearly all actives have a fitted effect of over 45% in size
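Two FRET readings bracket the reaction: one 5 min after compound meets Rango–importin beta, another 45 min after RanGTP-RCC1 (0.6 uM Ran, 0.2 uM RCC1, 2 mM GTP) is added. Only the second defines inhibition.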
ClpP mod – qHTS Assay for Activators of ClpP | purified B. subtilis ClpP, FRET peptide cleavage, 20 min | Potency, µM (series often up to 57.5 µM), for inactives: top-dose activity change, negative = active | hit rate 1.9% among 340,000 | ATP-dependent Clp protease proteolytic subunit (Bacillus subtilis (strain 168)), P80244; active means well fitted falling curve with a large enough effect; inconclusive means small, poorly fitted or top-dose-only effect; inactive means no such curve, though single readings can be large or run the other way; further: potency means the concentration at half of the fitted maximal effect; the source files actives as falling curves though it sought activators and does not explain the sign; nearly all actives have a fitted effect of over 65% in size
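FRET quenching reversal measured ClpP activation: 10 microg/mL B. subtilis ClpP at pH 8 with the FRET-FV decapeptide, read at 430 nm after 320 nm excitation. The 20-min minus 0-min signal was scaled between DMSO/no-enzyme wells and ADEP (5.8 microM final).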
CBFb RUNX1 block – CBF-beta/RUNX1 interaction disruption; AlphaScreen CBFb-His/RUNX1-biotin binding, biochemical; AID 1477; Q01196+Q13951; 230,000 tested, under 10 active; Potency, µM (series often up to 59.8 µM), inactives show at the highest dose activity, negative = inhibition, actives largely listed as inhibitors; active means well fitted curve in the direction sought with a large enough effect; inconclusive means small, poorly fitted or top-dose-only effect, or effect the other way, or another doubt; inactive means no such curve, though single readings can be large or run the other way; further: % of control where 0% means no effect
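AlphaScreen proximity signal reports loss of binding between His-tagged CBF-beta and biotin-labelled RUNX1, each at 30 nM. Proteins are pre-associated for 20 minutes, compounds added for 15 minutes, then beads for 90 minutes, all at ambient temperature.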
MBNL1 CUG block – MBNL1-poly(CUG) RNA binding inhibition; Q9NR56; TR-FRET MBNL1-His/biotin-(CUG)12 binding, 665/545 ratio; Potency, µM (highest dose often 57.5 µM), without a hit: at the top dose activity change, negative = inhibition, actives largely listed as inhibitors; hit rate 0.036% among 280,000; AID 2675; active means well fitted inhibition curve with a large enough effect in the signal ratio, with a control signal flat, not every such curve was filed as active; inconclusive means small, poorly fitted or top-dose-only effect, or effect the other way, or a change in a side signal; inactive means no such curve, though single readings can be large or run the other way; the % refers to the signal ratio; further: potency means the concentration at half of the fitted maximal effect; on the % scale 0 is the no-effect control and ±100 the full control effect
Target sequence (Q9NR56 whole entry, looked up): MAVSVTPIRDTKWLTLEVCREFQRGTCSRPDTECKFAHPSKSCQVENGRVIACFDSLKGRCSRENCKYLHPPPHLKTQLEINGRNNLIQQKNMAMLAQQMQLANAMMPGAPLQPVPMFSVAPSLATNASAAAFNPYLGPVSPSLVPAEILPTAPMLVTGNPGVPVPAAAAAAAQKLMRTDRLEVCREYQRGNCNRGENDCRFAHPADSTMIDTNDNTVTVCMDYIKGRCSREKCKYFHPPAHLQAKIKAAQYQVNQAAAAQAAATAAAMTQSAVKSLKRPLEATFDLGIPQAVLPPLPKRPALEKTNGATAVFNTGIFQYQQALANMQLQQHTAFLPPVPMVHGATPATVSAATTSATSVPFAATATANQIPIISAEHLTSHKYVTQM
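Inhibition of protein-RNA binding appears as loss of TR-FRET between terbium anti-His antibody on MBNL1-His and streptavidin-XL665 on biotin-(CUG)12. Activity is normalized to buffer-only and uninhibited-complex controls.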
Rango complex inh – inhibitors of Rango-importin beta complex formation; Q14974; Rango CFP/YFP FRET sensor + importin beta, 45 min; Potency, µM (highest dose often 92.2 µM), without a hit: at the highest dose inhibition of complex formation; hit rate 0.031% among 340,000; AID 540263;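 further: potency means the concentration at half of the fitted maximal effect; 0% = DMSO wells and 100% = buffer wells lacking importin beta; nearly all actives have a fitted effect of over 15% in size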
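FRET biosensor (snurportin 1 IBB flanked by EYFP and cerulean), 50 nM, with compound 5 min, then 0.125 microM importin beta in PBS, 1 mM DTT, 0.02% Tween-20, 0.1% BSA. CFP/YFP ratio read after 45 min at room temperature; pre-read flags interference.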
Starred values were filed as active, the others as inactive. Unless noted, the call rests on the fitted dose curve.

What do the screens show for `CCCCCC(=O)NNC(=O)c1ccc(F)cc1`?
Rango release inh: 16.9%; ClpP mod: 2.82µM*; CBFb RUNX1 block: 6.2%; Rango complex inh: 0.2%

What do the screens show for `Cc1ccc(CCNS(=O)(=O)c2c(C)nc3sc(C)c(C)n3c2=O)cc1`?
ClpP mod: 6.31µM*

How did COc1ccc2[nH]c(=O)c(CN(CCc3ccccc3)Cc3nnnn3CC3CCCO3)cc2c1 (stereo unspecified) do in these assays?
Rango release inh: inconclusive; ClpP mod: 25.1µM*; CBFb RUNX1 block: 2.6%; MBNL1 CUG block: inconclusive; Rango complex inh: inconclusive

Results for COC(=O)c1c(C)oc(C)c1S(=O)(=O)N1CCCCC1 ?
Rango release inh: -5.8%; ClpP mod: 17.8µM*; CBFb RUNX1 block: -0.1%; Rango complex inh: 6.2%

Results for c1ccc2c(c1)c1c(c3ccccc32)CN2CCCC2C1 (stereo unspecified) ?
Rango release inh: inconclusive; ClpP mod: 20µM*; Rango complex inh: 0.4%

How did CCOC(=O)c1sc(NC(=O)Nc2cccc(Cl)c2)cc1C do in these assays?
Rango release inh: 23.0%; ClpP mod: 31.6µM*; CBFb RUNX1 block: -13.3%; MBNL1 CUG block: -9.9%; Rango complex inh: 0.4%

Results for COC(=O)CN(c1ccccc1F)S(=O)(=O)c1ccccc1 ?
Rango release inh: 1.5%; ClpP mod: 0.3%; CBFb RUNX1 block: 3.8%; MBNL1 CUG block: inconclusive; Rango complex inh: 2.5%

What do the screens show for `O=c1[nH]c2cc3c(cc2cc1CN(CCc1ccccc1)Cc1nnnn1CC1CCCO1)OCO3` (stereo unspecified)?
Rango release inh: -28.3%; ClpP mod: 25.1µM*; CBFb RUNX1 block: 2.4%; MBNL1 CUG block: inconclusive; Rango complex inh: inconclusive

Results for O=S(=O)(c1ccc(-c2csc(=Nc3ccc(F)cc3)n2CCCCCCO)cc1)N1CCCC1 ?
ClpP mod: -26.7%

How did COC(=O)Cn1c(=NC(=O)c2ccc(S(=O)(=O)N3CCc4ccccc4C3)cc2)sc2cc(OC)ccc21 do in these assays?
Rango release inh: inconclusive; ClpP mod: -22.7%; CBFb RUNX1 block: 3.3%; MBNL1 CUG block: 27.8%; Rango complex inh: inconclusive

How did CCOC(=O)N1CCN(C(=O)Nc2ccc3nc(C)c(C)nc3c2)CC1 do in these assays?
Rango release inh: -5.7%; ClpP mod: 28.2µM*; CBFb RUNX1 block: 1.4%; MBNL1 CUG block: inconclusive; Rango complex inh: 1.9%

Results for O=C(Cc1ccc(Cl)cc1)Nc1ccc2oc(-c3ccccc3)nc2c1 ?
ClpP mod: -5.5%

Results for Cc1cc(C)c(NC(=O)Cn2c(=O)n(CCC(=O)N3CCc4ccccc4C3)c(=O)c3ccccc32)c(C)c1 ?
ClpP mod: 8.9%

What do the screens show for `COc1cc(Cl)c(C)cc1NC(=O)c1cnn(-c2ccc(C)cc2)c1-n1cccc1`?
ClpP mod: -7.1%

What do the screens show for `COc1ccc(-c2nc(NC(=O)CSc3nnc(C)s3)ns2)cc1`?
Rango release inh: -12.0%; ClpP mod: 17.8µM*; CBFb RUNX1 block: 10.0%; MBNL1 CUG block: 19.6%; Rango complex inh: 2.2%

What do the screens show for `COc1ccc(CCNC(=O)c2ccc3c(c2)c(C)c(C)n3Cc2ccc(F)cc2)c(OC)c1OC`?
ClpP mod: 25.1µM*

What do the screens show for `CCOC(=O)c1c(-c2ccc(F)cc2)csc1NC(=O)c1c(-c2ccccc2)noc1C`?
Rango release inh: -1.4%; ClpP mod: 20µM*; CBFb RUNX1 block: 0.2%; MBNL1 CUG block: -4.1%; Rango complex inh: -3.7%

Results for COc1ccccc1CNS(=O)(=O)c1ccc2c(c1)NC(=O)CC(=O)N2 ?
ClpP mod: -4.4%

How did O=C(Nc1ccc(F)c(Cl)c1)C1CCCN1S(=O)(=O)c1ccc(F)cc1 (stereo unspecified) do in these assays?
ClpP mod: 1.1%

High-throughput results deposited in PubChem BioAssay by National Center for Advancing Translational Sciences (NCATS).
